Measured values from ChEMBL document CHEMBL3988442, “University of Dundee, Small-Polar-MMV Screening Library” (2021).
In all, about 48,000 compounds went through this assay and about 13,000 (27%) showed an effect of 50% or more. This is one part of the list.

The compounds below were run on Wolbachia pipientis (assay: Anti-Wolbachia Cell-Based Screen). Conditions: 5 µM.
Format: functional
Parameters: scale not given: in the data most compounds retested in dose-response had high values

`Cc1csc2c(=O)n(CCN3CCC(c4ccccc4)CC3)cnc12` was tested. Which “Percent Effect” value did it give?
Its value is 21.54%.

With `Cc1nn(C)cc1C(=O)NC(CC(C)C)C(=O)Nc1cc[nH]n1` (configuration not stated) as the compound, how does the “Percent Effect” value read?
Its value is 1.449%.

How did the “Percent Effect” value turn out when `O=C(Cn1cc(I)cn1)N1CCNC1=O` was run?
Its value is 104.2%.

Which “Percent Effect” value does the source give for `CN(C)CC1CSCCCN1C(=O)c1ccc(=O)[nH]c1` (configuration not stated) here?
Its value is 13.95%.

`CCN1CCn2c(C)cnc2C12CCN(C(=O)N(C)C)CC2.O=C(O)C(F)(F)F.O=C(O)C(F)(F)F` was tested. Which “Percent Effect” value did it give?
The value was 107%.

With `N#Cc1ccc(CN2CCCC3(Cc4ccccc4CNC3=O)C2)cc1` (configuration not stated) as the compound, how does the “Percent Effect” value read?
Its value is 129.6%.

For `CNC(=O)CC1CCN(C(=O)NCc2coc3ccccc23)CC1`, which “Percent Effect” value is on record?
Its value is -8.978%.

Which “Percent Effect” value does the source give for `O=C(c1ccc[nH]1)N1Cc2nccn2CC(Cn2ncccc2=O)C1` (configuration not stated) here?
Its value is 107.9%.

For `COCc1nn(C)c2c1CN(Cc1cnn(C)c1)CC2.O=C(O)C(F)(F)F`, which “Percent Effect” value is on record?
The value was -20.95%.

For `CN1[C@H](Cn2cncn2)C[C@@H]2CN(C3CCOCC3)CC[C@@H]21.O=C(O)C(F)(F)F.O=C(O)C(F)(F)F`, which “Percent Effect” value is on record?
The value was 8.742%.

For `CNc1nc(C(=O)N2CCC3(CCCN(CC4CC4)C3=O)C2)cs1` (configuration not stated), which “Percent Effect” value is on record?
Its value is -46.01%.

Which “Percent Effect” value does the source give for `COCCC(=O)NCCc1nc(N(C)C)ncc1-c1ccncc1` here?
The value was 140.1%.

With `Cc1csc(C2CCCCN2C(=O)c2c[nH]c(C)n2)n1` (configuration not stated) as the compound, how does the “Percent Effect” value read?
The value was 62.15%.

With `CCN1CCN(c2ccc(F)cc2C(C)NCc2ccccn2)CC1` (configuration not stated) as the compound, how does the “Percent Effect” value read?
Its value is 9.781%.

Which “Percent Effect” value does the source give for `CC(C)c1noc(CN2CCN(C(=O)c3cc(Cl)ccc3F)CC2)n1` here?
Its value is 113.5%.

Which “Percent Effect” value does the source give for `COc1ccc(OCCC(=O)N2CCCC2Cn2cccn2)cc1` (configuration not stated) here?
Its value is 116.7%.

With `COC(=O)CN(Cc1ccccc1C)C(=O)C1CCC1` as the compound, how does the “Percent Effect” value read?
The value was 9.342%.

Which “Percent Effect” value does the source give for `CC1CCC(NCCCN2CCOCC2)CC1` (configuration not stated) here?
The value was -18.43%.

How did the “Percent Effect” value turn out when `COc1ccc(F)cc1C(=O)N(C)[C@@H]1CC[C@@H](O)[C@@H]1O` was run?
Its value is 132.3%.

For `OC[C@H]1CCCN1c1nccc(-c2c[nH]nc2C2CCCCC2)n1`, which “Percent Effect” value is on record?
Its value is 103.3%.

Which “Percent Effect” value does the source give for `CC(=O)c1cccc(OC(C)C(=O)Nc2cnn(CCN(C)C)c2)c1` (configuration not stated) here?
Its value is -1.957%.

For `O=C(NC1CCC1)[C@@H]1CC[C@@H]2[C@@H](CCN2CCc2ccccc2)O1.O=C(O)C(F)(F)F`, which “Percent Effect” value is on record?
The value was -17.29%.

`O=C(c1ncn2c1CNS(=O)(=O)c1ccccc1-2)N1CCCCC1` was tested. Which “Percent Effect” value did it give?
Its value is -12.5%.

`O=C(N[C@@H]1CN(Cc2ccc3cc[nH]c3c2)C[C@H]1O)c1cnccn1` was tested. Which “Percent Effect” value did it give?
Its value is 102.1%.

With `CN(C)Cc1nn(C)c2c1CN(C(=O)c1ccc[nH]1)C2.O=C(O)C(F)(F)F` as the compound, how does the “Percent Effect” value read?
The value was -9.086%.

With `O=C(NCC1CC1)[C@H]1CC[C@@H]2[C@@H](CCN2Cc2ccoc2)O1` as the compound, how does the “Percent Effect” value read?
The value was 3.009%.

How did the “Percent Effect” value turn out when `CCn1cnnc1C1CCN(C(=O)c2ccccc2OC)CC1` was run?
The value was -6.439%.

With `CCOCc1ncn2c1CN(C(=O)Nc1ccccc1)CC2` as the compound, how does the “Percent Effect” value read?
The value was 106.5%.

`CC(C)c1ccc(O)c(C(=O)N2CCN(Cc3cscn3)CC2)c1` was tested. Which “Percent Effect” value did it give?
Its value is -2.44%.

Which “Percent Effect” value does the source give for `Cc1cc(CN2CCCC(CNC(=O)Cn3cccn3)C2)oc1C` (configuration not stated) here?
The value was -41.99%.

Which “Percent Effect” value does the source give for `Fc1ccccc1CC1CCN(Cc2nccs2)CC1` here?
The value was 9.425%.

With `CCC(CC)NC(=O)c1cccnc1N1CCCC1c1ccccn1` (configuration not stated) as the compound, how does the “Percent Effect” value read?
The value was 119.8%.

Which “Percent Effect” value does the source give for `CN1CC[C@]2(CN(Cc3cccs3)C[C@H]2c2ccccc2)C1=O` here?
Its value is -2.755%.

`O[C@H]1CN(CCCOc2ccccc2F)CC[C@@]12CCCO2` was tested. Which “Percent Effect” value did it give?
Its value is 134.4%.

Which “Percent Effect” value does the source give for `Cn1ccc(C(=O)N2CCC3(CCN3c3ncccn3)C2)n1.O=C(O)C(F)(F)F` (configuration not stated) here?
The value was 111.1%.

For `CN(C)C(=O)N1CCn2nc(CNC(=O)CCc3ccccn3)cc2C1`, which “Percent Effect” value is on record?
Its value is 5.444%.

For `CN(CC1(O)CCCN(CCC2CCCCC2)C1=O)C1CCOCC1` (configuration not stated), which “Percent Effect” value is on record?
The value was -1.971%.

`CC(C)N1CCOCC2(CCCN(C(=O)c3cncn3C)C2)C1.O=C(O)C(F)(F)F` (configuration not stated) was tested. Which “Percent Effect” value did it give?
Its value is -5.769%.

How did the “Percent Effect” value turn out when `CCOCCC(=O)N1CCCCC1CCn1cccn1` (configuration not stated) was run?
The value was -10.55%.

Which “Percent Effect” value does the source give for `O=C(O)c1ccc2c(CN3CCCC3)c[nH]c2c1` here?
The value was -9.8%.

For `Cc1cc(C2CCCN(C(=O)COc3ccc(F)cc3F)C2)n[nH]1` (configuration not stated), which “Percent Effect” value is on record?
The value was -1.844%.

How did the “Percent Effect” value turn out when `CN(CCNC(=O)N1CCN(Cc2ccon2)CC1)C1CCCC1` was run?
The value was -5.523%.

For `Cc1ncsc1C(=O)N1CCCC(c2noc(C(C)C)n2)C1` (configuration not stated), which “Percent Effect” value is on record?
Its value is -0.9065%.

For `CC(C#N)CSc1ccccc1NCC(=O)NC(C1CC1)C1CC1` (configuration not stated), which “Percent Effect” value is on record?
Its value is -11.19%.

`Cc1cccc(O[C@H]2COCCN(C3CCOCC3)C2)n1` was tested. Which “Percent Effect” value did it give?
The value was -0.8542%.

For `Cc1cccc(NCCOc2cccc(C#N)c2)c1C(N)=O`, which “Percent Effect” value is on record?
The value was -11.96%.

Which “Percent Effect” value does the source give for `CNC(=O)[C@@]12CCO[C@@H]1CCN(S(=O)(=O)c1ccccc1)C2` here?
Its value is -56.29%.

For `O=C(O)C(F)(F)F.O=C(O)C(F)(F)F.c1cc(CN2CCC3(CC2)CC(N2CCCC2)CO3)co1` (configuration not stated), which “Percent Effect” value is on record?
Its value is -12.83%.

`O=C(N[C@@H]1CCNC[C@H]1O)c1ccc(F)c(Cl)c1` was tested. Which “Percent Effect” value did it give?
The value was -18.82%.

How did the “Percent Effect” value turn out when `Cc1nc(C(C)(C)NCc2nnc(C(C)C)o2)sc1C` was run?
The value was -6.227%.

For `CCCn1cc(C(=O)NC(CC(=O)O)c2ccccc2F)c(C)n1` (configuration not stated), which “Percent Effect” value is on record?
The value was -6.071%.

With `CN(C)CC1CSCCCN1S(=O)(=O)Cc1ccc(C(F)(F)F)cc1` (configuration not stated) as the compound, how does the “Percent Effect” value read?
Its value is -4.653%.
